# Test results from PubChem BioAssay AID504834 (National Center for Advancing Translational Sciences (NCATS), 2011).
# Among all 320,000 compounds or so, about 22,000 (6.9%) were called active. Another 27% or so got no clear call; they are omitted. Shown is part of a subset that was picked to be rich in actives. A number with no mark means an inactive call. The call rests on the fitted dose curve; in most records, active means well fitted inhibition curve with a large enough effect; inconclusive means small, poorly fitted or top-dose-only effect, or another doubt; inactive means no such curve, though single readings can be large or run the other way.
# Test: Primary qHTS for delayed death inhibitors of the malarial parasite plastid, 96 hour incubation
# Details: P. falciparum luciferase reporter growth; series mostly up to 28.7 µM; activity change, negative = inhibition: at the top concentration
# Description: The goal of this screen is to discover new antimalarial compounds that act by inhibiting the development of the apicoplast in the malarial parasite Plasmodium falciparum. The biochemical processes that make this organelle essential for erythrocytic stage parasites are not well understood. However, antibiotics such as azithromycin and tetracycline, which target the apicoplast translational machinery, have a potent antimalarial effect.
# We have developed a cell-based assay that measures parasite growth based on the expression of an integrated copy of a firefly luciferase reporter. To detect small molecules that cause this "delayed death" phenotype, erythrocytes infected with the luciferase-expressing parasites were incubated with compounds for either one or two generations, corresponding to 48 and 96 hours, respectively. Compounds that inhibit parasite growth in the second generation, but not the first, should be enriched in antimalarials that target the apicoplast. Growth inhibition is detected by a decrease in luciferase activity.
# Assay Provider: David Fidock and Eric Ekland, Columbia University
# Keywords: NIH Roadmap, MLPCN, MLI, MLSMR, qHTS, NCGC, qHTS, malaria, luciferase, viability
# Four microliters of infected erythrocytes (2% hematocrit, 0.05% parasitemia final concentration) in culture medium were dispensed and the plates incubated for 96 hours at 37 C in 5% CO2. Two microliters of luciferase detection reagent was added and luminescence was detected by a ViewLux (PerkinElmer) reader.
# On the % scale 0 is the no-effect control and ±100 the full control effect; potency means the concentration at half of the fitted maximal effect.
SMILES,"activity change, negative = inhibition",Potency
CCOC(=O)c1sc(NC(=O)CSc2ncccn2)c(C#N)c1C,-21.8%,–
NC(=O)CC(NC(=O)Cc1ccc(Br)cc1)c1ccc(NC2CC3CCC2C3)c([N+](=O)[O-])c1 (stereo unspecified),–,11.7 µM (active)
CCNC(=O)N1CCN(S(=O)(=O)c2ccc3c(c2)OCCCO3)CC1,-9.41%,–
CS(=O)(=O)c1ccccc1C(=O)Nc1ccc2sccc2c1,35.9%,–
COc1ccccc1CNS(=O)(=O)CC12CCC(CC1=O)C2(C)C (stereo unspecified),-8.22%,–
CCNC(=O)c1cccc(NC(=O)C2CC(=O)N(CCc3ccccc3)C2)c1 (stereo unspecified),9.08%,–
COc1cc(C#Cc2ccc3cc(CCCO)oc(=O)c3c2)cc(OC)c1,-9.41%,–
Cc1c(S(=O)(=O)N2CC(C)CC(C)C2)c(=O)n(C)c(=O)n1C (stereo unspecified),17.7%,–
COc1ccc(-c2nc(CCNC(=O)c3ccc(Br)o3)cs2)cc1,–,8.28 µM (active)
Cc1nc(SCC(=O)NC2CCCCC2C)c(C#N)c(C)c1C (stereo unspecified),-0.344%,–
C#CCOc1ccc(/C=C2/C(=O)ON=C2C)cc1OCC,-7.81%,–
CC(=O)Oc1ccc2c(=O)oc(-c3ccc([N+](=O)[O-])cc3)nc2c1,–,2.33 µM (active)
COc1ccc(S(=O)(=O)NCC(=O)NCc2cc(=O)n(C)c(=O)n2C)cc1F,53.1%,–
CCC(=O)Nc1nnc(S(=O)(=O)N2CCCc3ccccc32)s1,0.177%,–
O=C(CC(c1ccccc1)c1ccccc1)NCC(O)c1ccc([N+](=O)[O-])cc1 (stereo unspecified),-27.2%,–
O=[N+]([O-])c1cccc(Nc2c3ccccc3nc3ccccc23)c1,-0.0462%,–
CCOc1ccc(N2CC(C(=O)NCCN3C(=O)S/C(=C\c4cccnc4)C3=O)CC2=O)cc1 (stereo unspecified),14.5%,–
c1nnc2c3c4c(sc3ncn12)CCC4,-4.03%,–
CCc1ccccc1NC(=O)CSc1nnc(CCNC(=O)OC(C)(C)C)o1,14.6%,–
CCCCCc1ccc(-c2cn(Cc3ccc4ccccc4c3)nn2)cc1,-14.2%,–
COc1ccccc1C(=O)NC(CCSC)C(=O)N1CCN(C/C=C/c2ccccc2)CC1 (stereo unspecified),–,11.7 µM (active)
CC(C)C(NS(=O)(=O)c1cccs1)C(=O)Nc1nc(C(C)(C)C)cs1 (stereo unspecified),–,13.1 µM (active)

SMILES,"activity change, negative = inhibition",Potency
NS(=O)(=O)c1ccc(CNC(=O)c2cccc(Oc3ccccc3)c2)cc1,4.38%,–
COc1ccc(C(=O)NC(=S)Nc2ccc(N3CCCC3)cc2)cc1OC,-18.8%,–
Cc1noc(C)c1CSCC(=O)Nc1ccc(Br)cc1Cl,0.407%,–
CCOC(=O)c1cc2c(n(-c3ccc(C)cc3)c1=O)CCCC2=O,26.5%,–
O=S(=O)(c1ccc(SCc2ccc(Br)cc2)nc1)N1CCOCC1,-31.3%,–
C=CCNc1nc(N)c([N+](=O)[O-])c(NC2CCCCC2)n1,–,10.4 µM (active)
CC(NC(=O)CSc1nc2c(cc1C#N)CN(C)CC2)c1ccccc1 (stereo unspecified),58.3%,–
O=C(NCc1ccccc1Cl)C1CCC(CNc2c(N3CCCCC3)c(=O)c2=O)CC1 (stereo unspecified),–,10.4 µM (active)
CN(C)S(=O)(=O)c1cccc(NC(=O)COC(=O)/C=C/c2cccs2)c1,55.6%,–
O=C(Nc1cccc(C(F)(F)F)c1)c1cc(Br)cc(Br)c1O,–,15.1 µM (active)
O=C(Nc1ccc(S(=O)(=O)Nc2nccs2)cc1)c1cc(=O)[nH]c2ccccc12,16.1%,–
C#CC(C)(C)NC(=O)CSc1nc2c(c(=O)n(C)c(=O)n2C)n1CCCC,-3.48%,–
NC(=O)c1cc(S(=O)(=O)NCCCc2ccco2)cs1,23.8%,–
CN1CCN(C(=O)c2ccccc2NC(=O)COc2ccccc2Cl)CC1,-4.76%,–
Cc1nc(-c2nnc(SCC(=O)Nc3cc(C(F)(F)F)cc(C(F)(F)F)c3)n2C)cs1,25.6%,–
COC(=O)C1=C(C)Nc2ncnn2C1c1cccnc1 (stereo unspecified),-15.1%,–
c1ccc2c(c1)C(=NC1CCCCC1)NC2=NC1CCCCC1,–,2.94 µM (active)
CCOC(=O)C1CCCN(C(=O)/C=C/c2ccc(OC)cc2)C1 (stereo unspecified),35.4%,–
COC(=O)c1c(-c2ccc(C)cc2)csc1N,–,13.1 µM (active)
COCCNC(=S)N/N=C/c1c(C)[nH]c2ccccc12,-2.14%,–
COc1ccc2c(C)cc(SCC(=O)NCC3CCCO3)nc2c1 (stereo unspecified),-2.69%,–
COc1ccc(/C=C2\SC(=O)N(CCC(=O)NC3CCS(=O)(=O)C3)C2=O)cc1 (stereo unspecified),7.41%,–

SMILES,"activity change, negative = inhibition",Potency
S=C(NCc1ccco1)Nc1ccc2c(c1)OCCO2,-0.369%,–
COc1cc2ccccc2cc1C(=O)N1CCOCC1,6.89%,–
O=C(COC(=O)c1cccs1)Nc1ccccc1Cl,10.8%,–
O=C(NCCCn1ccnc1)c1ccccc1F,-19.5%,–
COc1ccc(Cc2nnc(SCC(=O)Nc3ccc(C)c(Cl)c3)[nH]c2=O)cc1,1.8%,–
Cc1cc(NC(=O)COc2ccccc2C#N)no1,134%,–
CCN(CC(=O)Nc1ccccc1C(=O)NC1CC1)Cc1cccs1,11.3%,–
COc1ccc(S(=O)(=O)NCCOc2ccccc2)cc1F,14.1%,–
COc1ccc(C2CC(c3ccccc3)=NN2C(=O)COC(=O)COc2ccccc2)cc1 (stereo unspecified),23.8%,–
CC(=O)c1cc(CN2CCC(n3nccc3NC(=O)c3ccccc3Cl)CC2)cs1,23%,–
CC1CCCCN1C(=O)CCS(=O)(=O)Cc1ccccc1 (stereo unspecified),0%,–
Cc1ccc(NC(=O)CSc2nc(CSc3ccc(C)cc3)cc(=O)[nH]2)cc1,-16.4%,–
COC(=O)c1cnc(Nc2cc(C)ccc2OC)c2ccccc12,-10.3%,–
COCCCNC(=S)N1CCN(c2nc(-c3cccc(OC)c3)cs2)CC1,10.2%,–
O=C(Cc1ccc(-c2ccccc2)cc1)NC(c1ccccc1)c1ccccc1,-28.6%,–
Cc1cc(C)c(CN2CCN(C(=O)Cn3ccc(NC(=O)OCc4ccccc4)nc3=O)CC2)c(C)c1,-25.9%,–
Cc1nn(-c2ccccc2)c(C)c1NC(=O)COc1ccc(Cl)cc1Cl,8.25%,–
O=C1[C@H]2[C@@H](c3ccc(Cl)cc3)N3C(=O)N(c4cccc(F)c4)C(=O)[C@@]3(Cc3ccccc3)[C@H]2C(=O)N1C1CCCCC1,–,8.28 µM (active)
CNC(=O)C1CCN(S(=O)(=O)c2c(C)noc2/C=C/c2cccc(C)c2)CC1,–,10.4 µM (active)
O=S(=O)(c1ccc(Br)cc1)n1ccc2ccccc21,–,2.62 µM (active)
Cc1ccnc(NC(=O)CCNS(=O)(=O)c2ccc(C)c(C)c2)c1,253%,–
O=C(NCCNc1ccc([N+](=O)[O-])cc1Cl)c1ccccc1F,-45.8%,–
